Most compounds without a hit are left out; they make up all but 2.1% or so of the library.
TRPM1 prom inh = inhibitors of MITF-driven TRPM1 promoter in melanoma cells; SK-MEL-5 TRPM1 promoter luciferase, 24 h; inhibition, % at 12.5 µM; 330,000 tested, 0.83% active;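 active = mean inhibition across replicates of 60% or more, whatever share of single replicates reaches that level; inconclusive = some that reach 60%, reason not given; inactive = mean inhibition across replicates below 60%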
Shn3 3UTR inh = reduces Shn3 3'UTR luciferase signal in osteoblasts; inhibition, % at 12.5 µM; 360,000 tested, 0.52% active; Clone20 osteoblast Shn3 3'UTR firefly luciferase, 24 h;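 active = mean inhibition of at least 75% with every replicate also reaching 75%; inconclusive = mean inhibition at least 75% but some replicate below; inactive = mean inhibition below 75%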
EBV LMP1 NFkB = Epstein-Barr LMP1 NF-kappaB reporter inhibition. LMP1-induced NF-kappaB luciferase reporter cells, luminescence. inhibition, % at 12.5 µM. 350,000 tested, 0.69% active. AID 504558; in the data active = inhibition above about 41%; inconclusive = no clear call, values can overlap the other calls
aSyn UTR inh = MLPCN primary screen, SNCA 5' untranslated region. alpha-synuclein 5'UTR reporter, inhibitor activity. inhibition, % (tested at 7.5 µM). 300,000 tested, 0.82% active; in the data active = inhibition above about 60%; inconclusive = no clear call, values can overlap the other calls;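 also: H4 neuroglioblastoma cells stably carrying SNCA 5'UTR luciferase fusion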
PAX8 reporter = PAX8 transcriptional activity inhibition | RMG-I TPO-luciferase reporter, SteadyGlo, 24 h | inhibition, % at 12.6 µM | 360,000 tested, 1.2% active | AID 652154;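 active = mean replicate inhibition at least 60% with every replicate also reaching 60%; inconclusive = only one of the two criteria is met; inactive = mean below 60% and not all replicates reaching 60%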;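 also: luciferase light reporting Pax8 driven TPO promoter activity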
Large screens that a line does not name were inactive.

O=C(COC(=O)c1c2c(nc3ccccc13)/C(=C\c1cccs1)CCC2)Nc1ccccc1	PAX8 reporter 85.6
C[C@H](CO)N1C[C@H](C)[C@H](CN(C)Cc2ccc(-c3ccccc3)cc2)Oc2ccc(NC(=O)c3ccncc3)cc2C1=O	none (no result: TRPM1 prom inh, Shn3 3UTR inh, EBV LMP1 NFkB, aSyn UTR inh)
NC(=S)NN=C1c2cc(OCCN3CCOCC3)ccc2-c2ccc(OCCN3CCOCC3)cc21	TRPM1 prom inh 79.1
CC(=O)c1cccc(NC(=O)CSc2nnc(-c3cccnc3)o2)c1	none
O=C(/C(=C/c1ccccc1)n1cncn1)c1ccc(Cl)cc1Cl	none
C=CCN(C(=O)CCc1ccccc1OC)c1nc(-c2ccc(S(C)(=O)=O)cc2)cs1	aSyn UTR inh 70.8
CCOC(=O)Nc1ccc2c(c1)C(=NNC(N)=S)c1ccccc1-2	none (no result: aSyn UTR inh)
Cc1nc(SCC(=O)Nc2cc(C(N)=O)cc(C(N)=O)c2)c2c(C)c(C)sc2n1	none
N#CCSc1nc2ccccc2c2nc3ccccc3n12	TRPM1 prom inh 76.6
Cc1cc(C)n2nc(CC(=O)NC3CCCCCC3)nc2n1	EBV LMP1 NFkB 64.4 (no result: PAX8 reporter)
Cc1cccc(C(=O)Oc2ccc(/C=N/NC(=O)c3ccccc3O)cc2)c1	PAX8 reporter 104.0
COc1ccc(OCCSc2nnc(CC(=O)Nc3cccc(Cl)c3Cl)n2C)cc1	none (no result: PAX8 reporter)
COc1ccc(C(=O)NC(CC(C)C)C(=O)O)cc1OC (configuration not stated)	none
C[N+]1(CC(=O)OCCCC2CCCCC2)CCCC1	none
C[C@H](CO)N1C[C@H](C)[C@H](CN(C)S(=O)(=O)c2ccccc2)OCCCC[C@H](C)Oc2ccc(NS(=O)(=O)c3ccc(F)cc3)cc2C1=O	PAX8 reporter 62.8 (no result: TRPM1 prom inh, Shn3 3UTR inh, EBV LMP1 NFkB, aSyn UTR inh)
CCCCC[n+]1ccn(C2=C([O-])c3ccccc3C(=O)/C2=N\S(=O)(=O)c2ccc(Cl)cc2)c1	TRPM1 prom inh 78, aSyn UTR inh inconclusive
N/C(CSc1ccc(Cl)cc1)=N\S(=O)(=O)c1ccc(Cl)cc1	none (no result: aSyn UTR inh)
COc1ccc(S(=O)(=O)Nc2ccc3c(c2)C(=O)N([C@@H](C)CO)C[C@@H](C)[C@@H](CN(C)S(=O)(=O)c2ccc(C)cc2)OCCCC[C@@H](C)O3)cc1	PAX8 reporter 67 (no result: TRPM1 prom inh, Shn3 3UTR inh, EBV LMP1 NFkB, aSyn UTR inh)
CCOc1ccccc1CNC(=O)c1cc2oc3ccccc3c2n1CC	aSyn UTR inh 65.6
CC1(C(=O)NCc2ccccc2)CN(S(C)(=O)=O)CC(=O)N1Cc1cccc(F)c1 (configuration not stated)	none (no result: TRPM1 prom inh, Shn3 3UTR inh, EBV LMP1 NFkB, aSyn UTR inh)
Nc1cc(=O)[nH]c(SCCSc2cc(Cl)ccc2Cl)n1	EBV LMP1 NFkB 51.4
O=S(=O)(/C(=C/c1ccc(C(F)(F)F)cc1)c1nc2ccccc2[nH]1)c1ccccc1	TRPM1 prom inh 90.5, PAX8 reporter 114.8
COc1ccc(S(=O)(=O)N(C)C[C@@H]2OCCCC[C@H](C)Oc3ccc(NS(=O)(=O)c4ccc(C)cc4)cc3C(=O)N([C@@H](C)CO)C[C@@H]2C)cc1	none (no result: TRPM1 prom inh, Shn3 3UTR inh, EBV LMP1 NFkB, aSyn UTR inh)
CCc1n[nH]c(=S)n1/N=C/c1ccc(N(C)c2ccccc2)cc1	EBV LMP1 NFkB 76
Cc1cc(OCC(=O)Nc2cnn(CCCC(=O)O)c2)ccc1Cl	EBV LMP1 NFkB 59.0
Cc1cccc(NC(=S)NNC(=S)NC2CCCCC2)c1C	none
CC1Sc2ccc(S(=O)(=O)N3CCC(C(=O)Nc4cccc(Cl)c4)CC3)cc2NC1=O (configuration not stated)	Shn3 3UTR inh 90
COc1ccc(-c2coc3c(C(=O)NCc4ccc(F)c(F)c4)cccc23)c(C)c1	none (no result: TRPM1 prom inh, EBV LMP1 NFkB, aSyn UTR inh)
C[C@@H]1CCCCO[C@@H](CN(C)Cc2ccc(Cl)c(Cl)c2)[C@H](C)CN([C@@H](C)CO)C(=O)c2cc(NC(=O)Nc3ccc(C(F)(F)F)cc3)ccc2O1	PAX8 reporter 91.0 (no result: TRPM1 prom inh, Shn3 3UTR inh, EBV LMP1 NFkB, aSyn UTR inh)
CCOc1ccc2nc(N(CCCN(C)C)C(=O)c3ccc(S(=O)(=O)N4CCc5ccccc5C4)cc3)sc2c1	TRPM1 prom inh 73.5
O=C(Nc1cccc(-c2ccc(N3CCCCC3)nn2)c1)C(F)(F)F	TRPM1 prom inh 62, EBV LMP1 NFkB 55, aSyn UTR inh 96, PAX8 reporter 95
CC(C)CC(NS(=O)(=O)c1ccccc1)C(=O)O (configuration not stated)	none
C(=N\N1CCN(Cc2ccccc2)CC1)/c1ccc(-c2ccccc2)cc1	Shn3 3UTR inh 89.5
C[n+]1c2n(c3ccccc31)N=C(c1ccc(Cl)cc1)CS2	TRPM1 prom inh 60.6
CCn1c(NC(=O)c2ccccc2F)c(-c2cccs2)c(=O)c2ccccc21	none
C/C(=N\Nc1ccc2nncn2n1)c1ccco1	none
Cc1ccccc1N=Nc1ccc(O)c2ncccc12	TRPM1 prom inh 76, Shn3 3UTR inh inconclusive, EBV LMP1 NFkB 44, aSyn UTR inh inconclusive
CN(C)CCCn1c(=S)[nH]c2ccccc2c1=O	none
COc1ccc(C(C[N+](=O)[O-])c2c(-c3ccccc3)cc3ccccn23)cc1OC (configuration not stated)	none
C[C@H](CO)N1C[C@H](C)[C@H](CN(C)C(=O)Nc2ccc3c(c2)OCO3)Oc2c(NC(=O)Nc3ccccc3)cccc2C1=O	PAX8 reporter 71.6 (no result: TRPM1 prom inh, Shn3 3UTR inh, EBV LMP1 NFkB, aSyn UTR inh)
Cc1csc(N2CCN(c3cc4c(cc3Cl)nc(-c3ccncc3)n4CCCN3CCCC3)CC2)n1	TRPM1 prom inh 90.3
COc1cccc2nc3c(C(=O)NCCN(C)C)cccc3cc12	TRPM1 prom inh 77 (no result: aSyn UTR inh)
O=C(COC(=O)Cc1ccc(F)cc1)Nc1ccc(Cl)cn1	none (no result: TRPM1 prom inh, aSyn UTR inh)
COc1ccc(C(=O)NCC(=O)OCc2ccc(Cl)cc2Cl)cc1OC	none (no result: aSyn UTR inh)
C=CCn1c(SC(F)F)nc2scc(-c3ccco3)c2c1=O	PAX8 reporter 82
Cc1c([N+](=O)[O-])cc(N2C(=O)C=CC2=O)cc1[N+](=O)[O-]	none (no result: aSyn UTR inh, PAX8 reporter)
C=CCn1c(SCC(C)=O)nc2scc(-c3ccco3)c2c1=O	none
COc1ccc(Cl)cc1N/C(N)=N/c1nc(CSc2ccc(C)cc2)cc(=O)[nH]1	Shn3 3UTR inh 80 (no result: PAX8 reporter)
O=C(O)c1cccc(N2C(=O)C=CC2=O)c1	none (no result: TRPM1 prom inh, aSyn UTR inh)
Cc1ccc(S(=O)(=O)N2CC(O)CC2C(=O)OCc2nc3sc(C)c(C)c3c(=O)[nH]2)cc1 (configuration not stated)	none
O=C(N/N=C/c1cccnc1)c1ccc(NC(=O)C(c2ccccc2)c2ccccc2)cc1	aSyn UTR inh 111.3
Oc1ccc(C[C@H]2CNC(=S)N2CC2CCCN2C[C@H](Cc2ccccc2)N2C[C@H](Cc3ccc(O)cc3)N(CCc3ccccc3)C2=S)cc1 (some centres not stated)	PAX8 reporter 91.2 (no result: aSyn UTR inh)
COCC(=O)N1CC2(C1)CN(Cc1ccccn1)[C@H](CO)c1[nH]c3cc(OC)ccc3c12	none (no result: TRPM1 prom inh, Shn3 3UTR inh, EBV LMP1 NFkB, aSyn UTR inh)
CC(C)(C)c1ccc(-c2noc(CCC(=O)NCC3CCCO3)n2)cc1 (configuration not stated)	TRPM1 prom inh 83.8, EBV LMP1 NFkB 42.5, aSyn UTR inh 104.2 (no result: PAX8 reporter)
NC(=O)[C@H]1CC2(CC(c3cccc(NC(=O)COc4ccc(Cl)cc4)c3)=NO2)CN1C(=O)Cc1ccc([N+](=O)[O-])cc1 (some centres not stated)	PAX8 reporter 76.0
CCN(CC)c1ccc(C(=O)NNC(=O)CCl)cc1	none
CCN(CC(=O)Nc1c(F)cccc1F)C(=O)c1cc(S(=O)(=O)N2CCOCC2)ccc1N1CCCC1	PAX8 reporter 72.4
CC(C)c1ccc(/C=C(\c2nc3ccccc3[nH]2)S(=O)(=O)c2ccccc2)cc1	TRPM1 prom inh 87.5, Shn3 3UTR inh 91.7, PAX8 reporter 87.2
O=[N+]([O-])c1cc(-c2ncccn2)c([N+](=O)[O-])s1	none (no result: TRPM1 prom inh)
Cc1ccc(C(=O)NNC(=O)Cc2nc3nc(C)cc(C)n3n2)cc1	none (no result: EBV LMP1 NFkB)
O=C(NCc1ccccn1)C(=O)NCC1OCCN1S(=O)(=O)c1ccc([N+](=O)[O-])cc1 (configuration not stated)	none
Cc1ccc(S(=O)(=O)NCCSc2nncn2C)cc1	none

Assay outcomes as filed in PubChem BioAssay.
